40 compounds from ChEMBL document CHEMBL3433997, “St. Jude Leishmania screening dataset” (2016) can be followed below.

This assay deals with Glucose transporter (Leishmania mexicana) (UniProt O61059). Put plainly: ST_JUDE_LEISH: Cytotoxicity at 2uM final concentration against transgenic Leishmania Mexicana promastigotes LmGT2 that are glucose transport deficient and complemented with the L. Mexicana glucose transporter 2. Activity is measured by DNA content using SYBR green in vitro. The format is functional.
Consider `COc1ccc(C(=O)N2CCC3(CC2)C(=O)N(CC(=O)NCC2CCCCC2)CN3c2ccccc2)cc1`, for which the inhibition was found to be 3.35%.
In the case of `O=C(NCc1cccs1)[C@H](Cc1ccccc1)Nc1ccnc(NCCc2ccccc2)n1` it was -0.38%.
For the compound `CN1CCC(N2CCN(C(=O)c3cccc(-c4cccc(-c5nc6ccccc6[nH]5)c4)c3)CC2)CC1`, the inhibition worked out at 2.11%.
`CCN(CCCN1CCCCC1)c1cc(C)nc(Nc2cc(Br)ccc2C)n1`: the inhibition is -0.36%.
Next, `CCN1CCN(Cc2ccc(-c3ccc(NS(=O)(=O)c4cccc5cccnc45)cc3)cc2)CC1`: 9.92%; `COc1ccc(NC(=O)c2ccc(-c3nc(-c4cccc(C(F)(F)F)c4)cs3)cc2)cc1N1CCN(C)CC1`: 2.01%; `O=C1OC(c2ccccc2)(c2ccccn2)CN1C1CCN(Cc2cccn2-c2ccc(Cl)cc2)CC1` (stereo not given): -0.08%.
`CC(=O)N1CCC(C(=O)Nc2ccc(-c3cccc(-c4nc5cccc(C)c5[nH]4)c3)cc2)CC1`: the inhibition was 0.44%.
In the case of `O=C(C=Cc1ccc(Cl)c(Cl)c1)NCCCCCN1CCC(CCCNS(=O)(=O)c2ccc(Br)cc2)CC1` it was 4.73%.
In the case of `CCOC(=O)/C(=N\OC(C(=O)OC(C)(C)C)c1ccccc1)c1csc(NC(c2ccccc2)(c2ccccc2)c2ccccc2)n1` (stereo not given) it was 0.99%; in that of `CCCN(Cc1nnc(-c2cccs2)o1)C(=O)CSc1nnnn1-c1ccc(C)c(C)c1`, 9.19%.
With `Cc1onc(-c2ccccc2)c1-c1nc(NCCC(c2ccccc2)c2ccccc2)no1`, the inhibition was 6.9%.
On to `COc1cccc2cc(C(=O)N[C@@H](CC(C)C)C(=O)N[C@H](/C=N/NC(=O)OC(C)(C)C)CC(=O)OC(C)(C)C)oc12`, for which the inhibition was found to be 3.63%.
With `CN(C)CCN(C)Cc1ccc(-c2ccc3c(Nc4ccc(F)cc4Cl)ccnc3c2)o1`, the inhibition is -0.21%.
Take `CCCC(C)N(Cc1ccc(C(C)(C)C)cc1)C(=O)c1cccc(C#N)c1` (stereo not given): the inhibition is -1.38%.
Regarding `CC(=O)NC1=NC(C)(C)N(OCc2ccc(Cl)c(Cl)c2)C(NC(C)=O)=N1`, the inhibition is -1.61%.
Turning to `O=C(NCCCCN1CCC(c2ccc3c(c2OCCCO)CCCC3)CC1)c1ccc(-c2ccc(C(F)(F)F)cc2)cc1`, the inhibition was 2.9%.
In the case of `CN1CCCN(Cc2cccc(-c3ccc(NC(=O)c4cccc(C#N)c4)cc3)c2)CC1` it was 9.31%.
In the case of `O=C(Nc1nc(-c2ccccn2)cc2ccccc12)c1cccc(Cl)c1` it was 8.17%.
Take `Cc1ccc(O)cc1Nc1ccnc2cc(-c3ccccn3)ccc12`: the inhibition is 3.28%.
In the case of `COc1ccc(Cc2c(Cl)nc3nc(N)nc(N)c3c2C)cc1` it was 8.71%; in that of `CC1=C(C(=O)OC(C)C)C(c2ccccc2Cl)C2=C(CC(c3ccccc3)CC2=O)N1` (stereo not given), 7.36%.
In the case of `COc1cccc(-c2cnc(N)c(-c3nc4ccc(C(F)(F)F)cc4[nH]3)c2)c1` it was 1.42%; in that of `Clc1ccc2nnc(-c3c(Cl)cccc3Cl)n2n1`, 2.05%; in that of `O=[N+]([O-])c1ccc(-c2ccc(C=NNc3nc(Nc4ccccc4)nc(Nc4ccccc4)n3)o2)cc1`, -1.48%.
In the case of `Cc1cccc2nc(-c3ccc(-c4cccc(NC(=O)NCc5cccc(F)c5)c4)cc3)[nH]c12` it was -1.06%; in that of `COc1cccc(-c2cc(-c3ccc(NC(=O)c4ccccc4)cc3)c3c(N)ncnc3n2)c1`, -2.31%.
For `Cc1ccc(S(=O)(=O)NC2CCN(c3ccnc4cc(Cl)ccc34)C2)cc1` (stereo not given), the inhibition was found to be 4.19%.
In the case of `Oc1cc(Nc2ccnc3cc(-c4ccc(CN5CCCCC5)o4)ccc23)c(Cl)cc1F` it was 3.68%; in that of `Cc1ccc(-c2nc(N3CCN(C(=O)c4ccco4)CC3)c3ccc(Cl)cc3n2)cc1`, 2.34%; in that of `O=C1NC(=O)C(c2ccc(Cl)cc2)=C1Nc1cccc(S(=O)(=O)C(F)(F)F)c1`, 1.48%.
With `COc1ccccc1C1CCN(C2CCC(NC(=O)/C=C/c3ccc(F)c(F)c3)CC2)CC1` (stereo not given), the inhibition was -2.36%.
As for `Cc1ccc(NC(=O)NC2CCN(c3ccnc4cc(Cl)ccc34)C2)cc1` (stereo not given), the inhibition turned out to be 2.34%.
Next, `CCN(CC)S(=O)(=O)c1ccc(C=CC(=O)Nc2cc(Cl)ccc2N2CCOCC2)cc1`: 5.02%; `CC1(C)N=C(N)N=C(N)N1c1ccccc1`: 1.32%; `COc1cccc2cc(C(=O)N[C@@H](CC(C)C)C(=O)N[C@H](C=NN3CCOC3=O)Cc3ccccc3)oc12`: -0.91%.
Turning to `Oc1cccc2c1CC(NCc1ccccc1)CC2` (stereo not given), the inhibition was found to be 2.32%.
Next, `COc1cc(Cc2cnc(N)nc2N)cc(OCC(C)(C)C(=O)O)c1OC`: -0.23%.
As to `COc1ccccc1NC(=O)Nc1ccc(-c2cccc(-c3nc4ccccc4[nH]3)c2)cc1`, the inhibition was 3.27%.
Turning to `OCC(c1ccccc1)n1c(COc2ccc(Cl)cc2)nc2c(OCCCN3CCCCC3)cccc21` (stereo not given), the inhibition was 6.47%.
